Reference: article PMC5540273 (PLoS ONE, 2017)

These compounds were tested on CDKL1. Conditions: concentration: 1 μM, replicates: in singlicate; n = 1.
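Further: KINOMEscan kinase panel screen.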

Row | Compound | %Inh
1 | Cl.Cl.NCC(C(=O)Nc1cc(Br)c(-c2ccnc3[nH]ccc23)s1)c1ccccc1 (stereo not shown) [GSK1269851] | 20%
2 | Cl.c1ccc(-c2ccc3c(Nc4ccc5[nH]ncc5c4)ccnc3c2)nc1 [GW440137] | 7%
3 | NCCCC(NC(=O)c1cc(Br)c(-c2ccnc3[nH]ccc23)s1)c1ccccc1.O=C(O)C(F)(F)F.O=C(O)C(F)(F)F (stereo not shown) [GSK1287544] | 0%
4 | Cl.Cl.NCC(NCc1ccc(-c2ccnc3[nH]ccc23)s1)c1ccccc1 (stereo not shown) [GSK1321565] | 0%
5 | Cc1ccc(S(=O)(=O)Nc2ccc(Nc3nccc(Nc4cccc5[nH]ncc45)n3)cc2)cc1 [GSK581271] | 2%
6 | O=C(Nc1cccc(Oc2ccc3nc(NC(=O)C4CC4)cn3n2)c1)c1ccccc1C(F)(F)F | 43%
7 | COc1cccc(NC(=O)NC2CCN(c3ccnc(Nc4cc(OC)c(OC)c(OC)c4)n3)C2)c1 (stereo not shown) [GSK1379763] | 0%
8 | Cl.Cl.NCC(NC(=O)c1cc(-c2ccccc2)c(-c2ccnc3[nH]ccc23)s1)c1ccccc1 (stereo not shown) [GSK1321561] | 8%
9 | Cc1cccc(NC(=O)Nc2ccc(Oc3ncnc4ccn(C)c34)cc2)c1 | 11%
10 | COc1cc(Nc2nccc(-c3c(-c4cccc(NC(=O)c5c(F)cccc5F)c4)nn4ncccc34)n2)cc(OC)c1OC [GSK327238] | 20%
11 | COc1cc(Nc2nccc(N3CCC(NC(=O)Nc4cccc(C(C)=O)c4)C3)n2)cc(OC)c1OC (stereo not shown) [GSK1379753] | 17%
12 | Cc1ccc(C)c(NC(=O)NC2CCN(c3ccnc(Nc4ccc(F)cc4)n3)C2)c1 (stereo not shown) [GSK1379720] | 1%
13 | COc1ccc(CNC(=O)NC2CCN(c3ccnc(Nc4ccc(F)cc4)n3)CC2)cc1 [GSK1379788] | 9%
14 | Nc1ncc(-c2cccnc2)c2scc(-c3ccc4c(c3)CCN4C(=O)Cc3ccccc3)c12 [GSK683281] | 26%
15 | O=C(Nc1n[nH]c2cc(-c3ccoc3)ccc12)C1CC1 [SB-738481] | 18%
16 | O=c1[nH]cc(-c2ccc(N3CCOCC3)cc2)c2sc(-c3cn[nH]c3)cc12 [GSK2276055] | 11%
17 | Nc1n[nH]c2cnc(-c3ccccc3)cc12 [SB-642124] | 1%
18 | O=C(Nc1cccc(-c2nn3ccccc3c2-c2ccnc(Nc3cccc(C(F)(F)F)c3)n2)c1)c1c(F)cccc1F [GSK292658] | 0%
19 | CN(c1ccc(NC(=O)Nc2cc(C(F)(F)F)ccc2F)cc1)c1ccnc(Nc2ccc(S(N)(=O)=O)cc2)n1 [GW809893] | 80%

Row | Compound | %Inh
20 | CNC(=O)c1ccccc1Nc1nc(Nc2ccc(N3CCOCC3)cc2)ncc1Cl.Cl [GSK1576028] | 36%
21 | COC(=O)Nc1nc2ccc(Oc3ccc(NC(=O)Nc4cc(C(F)(F)F)ccc4F)cc3)cc2n1C.Cl [GW692089] | 2%
22 | COc1cc2c(cc1OCCN1CCNCC1)ncc1c3ccc(C#N)cc3[nH]c21 | 19%
23 | O=C(NC1CCN(c2ccnc(Nc3ccc(F)cc3)n2)C1)c1cc2ccccc2s1 (stereo not shown) [GSK1379716] | 0%
24 | Oc1cc(Nc2ccnc3cc(I)ccc23)ccc1F [GW552771] | 0%
25 | CCn1c(-c2nonc2N)nc2c(C#CC(C)(C)O)ncc(OCCCCN)c21.O=C(O)C(F)(F)F.O=C(O)C(F)(F)F [GSK507274] | 0%
26 | CC(=O)Nc1nc2cnc(Nc3cc(NC(=O)c4cccc(C5(C#N)CC5)c4Cl)ccc3C)nc2s1 | 5%
27 | O=C(Nc1ccccc1F)NC1CCN(c2ccnc(Nc3ccc(F)cc3)n2)CC1 [GSK1379800] | 0%
28 | O=C(Nc1n[nH]c2nc(-c3ccc(O)cc3)ccc12)C1CC1 [SB-710363] | 39%
29 | c1ccc(Oc2ccc(Nc3ccnc4cc(-c5ccc(CNCCN6CCOCC6)o5)ccc34)cc2)nc1 [GW567145] | 2%
30 | COc1cccc(C(=O)Nc2cccc(Oc3ccc4nc(NC(=O)C5CC5)cn4n3)c2)c1 | 58%
31 | Cc1occc1-c1ncc(OC[C@@H](N)Cc2c[nH]c3ccccc23)cc1-c1ccc2[nH]nc(C)c2c1.O=C(O)C(F)(F)F [GSK682037] | 11%
32 | COCCOCCOc1cc2ncc3c4ccc(C#N)cc4[nH]c3c2cc1OC | 56%
33 | Cn1cc(-c2ccc3c(c2)CCN3C(=O)Cc2cccc(Cl)c2)c2c(N)ncnc21 [GSK2606590] | 0%
34 | O=C(Nc1cccc(-c2nn3ncccc3c2-c2ccnc(Nc3ccccc3)n2)c1)c1c(F)cccc1F [GSK198271] | 3%
35 | CN(C)Cc1ccc(-c2ccc3c(Nc4ccc(Oc5ccccn5)cc4)ccnc3c2)o1 [GW567148] | 0%
36 | C[C@@H](Oc1cc(-n2cnc3cc(-c4ccnc(NCCS(C)(=O)=O)c4)ccc32)sc1C(N)=O)c1ccccc1Cl [GSK907232] | 4%
37 | O=C(O)C(F)(F)F.O=C(O)C(F)(F)F.O=c1[nH]ccc2nc(N[C@@H]3CCCNC3)nc(Nc3ccc(S(=O)(=O)N4CCOCC4)cc3)c12 [GSK2177277] | 64%
